Values joined by “and” are separate entries in the source; they are usually repeats but may differ in a detail not shown here. Identical values can stand only once. Among all 110,000 compounds or so, about 190 (0.17%) were called active. Cut-off read from the data, not from the text of the source: active = inhibition above about 50%; inactive = the rest. Only a selection was taken, and actives are over-represented in it overall. Results with a measured potency or affinity are listed apart. The source holds several records for some structures; these can differ, active in one and inactive in another.

One may read the inhibition as the drop in the measured response relative to a control, in per cent.

The assay deals with Dual specificity protein phosphatase 6 (Rattus norvegicus) (UniProt Q64346). Kind of assay: inhibition of rat DUSP6 enzyme activity – biochemical, in vitro, primary screen (AID 425).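 Note: plate controls were vehicle for no effect and reference inhibitor for full effect.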 The settings on record: recombinant MKP-3 phosphatase activity, fluorescence; at 20 µM; stronger effect = higher value.
Dual specificity protein phosphatase 6 (Rattus norvegicus), sequence (Q64346 whole entry, looked up): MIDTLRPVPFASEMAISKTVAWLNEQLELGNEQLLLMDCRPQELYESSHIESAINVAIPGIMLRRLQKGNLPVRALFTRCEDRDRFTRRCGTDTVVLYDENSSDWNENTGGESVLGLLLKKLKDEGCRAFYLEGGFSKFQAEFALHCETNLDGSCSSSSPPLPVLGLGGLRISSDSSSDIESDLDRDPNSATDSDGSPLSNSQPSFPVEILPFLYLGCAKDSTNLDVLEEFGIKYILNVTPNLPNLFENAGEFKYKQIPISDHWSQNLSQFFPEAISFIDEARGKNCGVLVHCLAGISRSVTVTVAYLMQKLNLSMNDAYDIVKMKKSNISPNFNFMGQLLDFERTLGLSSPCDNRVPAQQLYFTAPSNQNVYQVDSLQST
Take `COc1cc(/C=C2\SC(=S)N(c3ccc(C)cc3C)C2=O)cc(Br)c1O`: the inhibition is -2.7% (inactive).
To `Oc1cccc(C=Nc2ccc(Cl)c(Cl)c2)c1` belongs -1.5% (inactive).
Consider `Cc1ccc(C)c(Nc2nc3c(s2)CCCC3)c1`, for which the inhibition is -4% (inactive).
Under `O=C1NC(=O)N(c2ccccc2F)C(=O)/C1=C/c1ccc(I)o1` stands 12.9% (inactive); under `O=C(NN1C(=O)/C(=C/c2cc3c(cc2[N+](=O)[O-])OCO3)SC1=S)c1ccccc1Cl`, 8.9% (inactive); under `CN(Cc1ccccc1)S(=O)(=O)c1ccc2[nH]c(=O)oc2c1`, -2.6% (inactive).
Under `O=C(/C=C/c1ccco1)/C=C/c1ccc(-c2ccc(Cl)c(Cl)c2)o1` stands 75.1% (active); under `O=C(Nc1ccc(Nc2ccccc2)cc1)c1cccc(F)c1`, -0.3% (inactive); under `COc1ccccc1CNC(=O)c1ccc(NC(C)=O)cc1`, 2.6% (inactive).
Under `Oc1ccc(/C=N/N=C/c2ccc(O)c(O)c2)cc1O` stands 1.8% (inactive); under `C=CCc1cccc2cc(C(=O)NCc3ccccc3)c(=O)oc12`, 6.2% (inactive).
Turning to `O=c1[nH]c(=O)n(-c2ccccc2Cl)c(O)c1C=C1C=CC=N1`, the inhibition is 3.3% (inactive).
On to `Cc1ccc(C)n1Cc1ccc(C(=O)O)cc1`, for which the inhibition is 85.4% (active) and -2.3% (inactive).
To `O=C(Nc1ccc(NC(=O)c2ccc(-c3ccc(Br)cc3)o2)cc1)c1ccco1` belongs -1.3% (inactive); to `Cc1ccc2oc(-c3cccc(NC(=O)COc4ccccc4[N+](=O)[O-])c3C)nc2c1`, 0.7% (inactive); to `COc1cc(/C=N/NC(=O)Cc2nnc(N)s2)ccc1OCc1ccc(Cl)cc1Cl`, 0.3% (inactive).
To `O=C1NC(=S)N(c2ccc(F)cc2)C(=O)/C1=C/c1ccc(F)cc1` belongs -0.1% (inactive); to `COc1ccccc1N1C(=O)C2C3C=CC(O3)C2C1=O` (configuration not stated), -2.7% (inactive).
Take `O=c1[nH]c(=S)n(-c2ccccc2F)c(O)c1C=C1C=CC=N1`: the inhibition was 60.5% (active).
Under `Cc1ccc(-n2c(=O)c3cc4c(=O)n(-c5ccc(C)c(C)c5)c(=O)c4c(C(=O)c4ccccc4)c3c2=O)cc1C` stands 0.3% (inactive).
Under `Cc1cc(C)nc(Sc2c(C)nn(-c3ccccc3)c2C)n1` stands -0.6% (inactive).
Under `Cc1cc2nc(-c3ccc(SCC(=O)N4CCOCC4)nc3)[nH]c2cc1C` stands 3.3% (inactive).
Take `CN1C(=O)/C(=C2\SC(=S)N(CC(=O)O)C2=O)c2ccccc21`: the inhibition was 2% (inactive).
As for `O=C1C(Nc2ccc(Cl)cc2)=C(N2CCCCC2)C(=O)c2ccccc21`, the inhibition was 55.2% (active).
For `O=C1N=c2ccccc2=C1c1s/c(=N/N=C2/C(=O)Nc3ccccc32)n(-c2ccc(O)cc2)c1O`, the inhibition was 69.8% (active).
Under `O=c1oc2cc(O)c([N+](=O)[O-])cc2cc1-c1csc(-c2ccc(Cl)cc2)n1` stands 6.8% (inactive).
To `Cc1ccccc1C=Nc1ccc(O)cc1` belongs 112% (active).
Take `O=C1NC(=S)N(c2ccccc2F)C(=O)/C1=C/c1ccc(I)o1`: the inhibition was 91.2% (active).
Under `Cc1ccc(-c2nc(-c3cc4cc([N+](=O)[O-])c(O)cc4oc3=O)cs2)cc1` stands -1.3% (inactive).
Regarding `CC1(C(=O)O)CCC(C(=O)N2CCOCC2)C1(C)C` (configuration not stated), the inhibition is -3.7% (inactive).
To `CC(C)Cc1cc(C(=O)NCCN2CCOCC2)no1` belongs -10.2% (inactive); to `COC(=O)c1c(NC(=O)c2c(C)noc2C)sc2c1CCCCCC2`, -8.3% (inactive).
To `CCc1ccccc1OCCN(CC)CC` belongs 1.4% (inactive); to `CCNc1nc(NS(=O)(=O)c2ccc(C)cc2)nc(SC)n1`, 0.7% (inactive).
To `Cc1ccc(-c2ccccc2)n1-c1ccccc1C(=O)O` belongs 5% (inactive).
In the case of `O=C(O)c1cccc(N2C(=O)c3ccc4c5c(ccc(c35)C2=O)CC4)c1`, the inhibition is 71.8% (active).
To `CCOc1ccc(NC(=O)CSC(N)=O)cc1` belongs -0.4% (inactive); to `CCOC(=O)c1c(C)n(C)c2ccc(OC(C)C(=O)OC)cc12` (configuration not stated), -3.4% (inactive).
In the case of `COc1ccccc1CNC(=O)C(NC(=O)C1CCCCC1)C(C)C` (configuration not stated), the inhibition is -3.5% (inactive).
Under `COc1ccc(CNS(=O)(=O)c2ccc([N+](=O)[O-])cc2)cc1` stands -4% (inactive); under `CC(=O)Nc1ccc(S(=O)(=O)NN2C(=O)c3ccccc3C2=O)cc1`, 2.6% (inactive).
Regarding `O=C(O)c1cccc(NC2=C(Cl)C(=O)N(c3ccc(Cl)cc3)C2=O)c1`, the inhibition is 7.4% (inactive).
Under `CCCOc1cccc(C(=O)Nc2ccc(Br)cc2C(=O)O)c1` stands 2.6% (inactive).
On to `Cc1ccc(-c2ccc(C=C3C(=O)N(C)C(=O)N(C)C3=O)o2)cc1[N+](=O)[O-]`, for which the inhibition is -5.2% (inactive).
Under `Cc1cc2n(n1)SC(Nc1ccccc1)N2` (configuration not stated) stands 61.5% (active).
To `FC(F)(F)c1ccc2nnc(-c3cccc(Cl)c3Cl)n2c1` belongs 5.1% (inactive); to `Cc1ccc(C)c(S(=O)(=O)/N=C2\C=CC(=O)c3ccccc32)c1`, 63.5% (active).
Take `CCc1ccc(O)c(N=Cc2cc(Br)cc(Br)c2O)c1`: the inhibition was 1.5% (inactive).
Under `O=C(Nc1ccc2nn(-c3ccccc3)nc2c1)c1cc(I)ccc1Cl` stands 3.4% (inactive); under `Cc1ccccc1N1C(=O)/C(=C\c2cccs2)SC1=S`, 0.2% (inactive).
To `O=C1/C(=C/c2ccc(-c3ccc(Cl)cc3C(=O)O)o2)Sc2ccccc21` belongs 7.4% (inactive); to `CCC(C(=O)NC1CCCC1)N(C(=O)Cn1nnc(-c2ccc(C)o2)n1)C(C)(C)C` (configuration not stated), -14.3% (inactive).
With `Cc1cc(I)c2c(c1)C1C=CCC1C(C(=O)O)N2` (configuration not stated), the inhibition was 103% (active).
Turning to `CCOc1cc(-c2noc(CCC(=O)Nc3cccnc3)n2)ccc1OC`, the inhibition is -11.2% (inactive).
Under `O=C(NN=C1CCN(Cc2ccccc2)CC1)c1sc2ccccc2c1Cl` stands 0.3% (inactive).
As for `Cc1ccc(NC(=O)C(=O)NCC(C)C)cc1`, the inhibition is -6.8% (inactive).
To `CC(Cc1ccccc1)N=Cc1c(O)[nH]c2ccccc12` (configuration not stated) belongs 3.3% (inactive); to `O=C(O)c1ccccc1NCN1C(=O)C2CC=C(Cl)CC2C1=O` (configuration not stated), 5.2% (inactive); to `COc1ccc2c(c1)c(=O)c(Br)c(C)n2Cc1ccccc1`, -17.6% (inactive).
With `Cc1ccc(S(=O)(=O)/N=C2/C=C(Sc3nnnn3-c3ccccc3)C(=O)c3ccccc32)cc1`, the inhibition is 27.3% (inactive).
To `CC1(C)OC(=O)C(=Cc2ccc(-c3ccc(Cl)cc3Cl)o2)C(=O)O1` belongs 7.8% (inactive); to `O=c1/c(=C/c2ccc(-c3ccc(Cl)cc3)o2)sc2nc3ccccc3n12`, -1.6% (inactive); to `O=C(CCC1CCCC1)Nc1cccc(F)c1`, -0.4% (inactive).
Under `COc1ccc(/C=N/NC(=O)c2cc(-c3ccc(Cl)cc3)n[nH]2)cc1` stands 3.6% (inactive); under `Cn1c(=O)oc2cc(S(=O)(=O)Nc3ccc(Cl)cc3F)ccc21`, -2.1% (inactive); under `O=C(c1cn(-c2ccccc2)nc1-c1ccc(F)cc1)N1CCOCC1`, -13.6% (inactive).
Under `CCOc1ccc2nc(Nc3nc(O)c(C)c(=O)[nH]3)nc(C)c2c1` stands 0.7% (inactive); under `COc1cccc2c(Cl)cc(C)nc12`, -2.4% (inactive).
As for `CC(C)(C)c1cc(Br)ccc1OCC(=O)Nc1ccc2c(c1)OCCO2`, the inhibition is 6.4% (inactive).
On to `COc1cc(/C=C2\SC(=Nc3ccc(C)c(Cl)c3)NC2=O)ccc1O`, for which the inhibition was 3.3% (inactive).
Under `CSCCNS(=O)(=O)c1ccc(NC(C)=O)cc1` stands 1.1% (inactive); under `COC(=O)c1c(N=CN(C)C)c(C#N)c(C)n1-c1ccccc1`, 4.3% (inactive).
Turning to `COn1c(C)c(C(C)=O)c2c3nonc3ccc21`, the inhibition is -7.8% (inactive).
To `Cc1c(Cl)cccc1N=C1NC(=O)/C(=C/c2ccc(OC(C)C)cc2)S1` belongs 3.5% (inactive); to `O=S(=O)(O)c1cccc2c(N=Cc3cc(Cl)cc(Cl)c3O)cccc12`, 0.7% (inactive).
Consider `Cc1c(Cl)cccc1NC(=O)C(=O)NCc1ccc2c(c1)OCO2`, for which the inhibition is 0.1% (inactive).
To `Cc1nc2c3ccccc3n(CC#N)c(=O)n2n1` belongs -2.1% (inactive); to `O=C(Nc1ccccc1Cl)c1cccc(F)c1`, 0.5% (inactive).
Under `Cc1ccc(S(=O)(=O)N2CCN(Cc3ccccc3[N+](=O)[O-])CC2)cc1` stands 3.5% (inactive).
Regarding `Cc1ccccc1OCC(=O)Nc1cccc(NC(=O)c2ccccc2Cl)c1`, the inhibition is -2.5% (inactive).
To `O=C(NCC1CCCO1)c1cc2nc(-c3ccco3)cc(C(F)(F)F)n2n1` (configuration not stated) belongs 0.3% (inactive).
Under `O=C(CNc1cccc2ccccc12)N/N=C/c1cn(Cc2ccccc2)c2ccccc12` stands 4.7% (inactive); under `O=C(O)c1cc(O)ccc1NC(=O)C(c1ccccc1)c1ccccc1`, 4.4% (inactive).
Under `COc1ccc(NC(=O)CN(c2ccc(C)cc2)S(=O)(=O)c2ccc(SC)cc2)cc1OC` stands 0.5% (inactive).
For the molecule `O=[N+]([O-])c1cccc(C2Nc3ccc4ccccc4c3C3C=CCC32)c1` (configuration not stated), the inhibition is 8.7% (inactive).
To `CCC(=O)c1ccc(N2CCN(C(=O)c3ccc(F)c(F)c3)CC2)c(F)c1` belongs 2% (inactive).
Under `Cn1c(/C=C/c2cccnc2)nc2ccccc2c1=O` stands -2.3% (inactive); under `O=C(O)c1cccc2c1NC(c1cccc(Cl)c1Cl)C1CC=CC21` (configuration not stated), 27.8% (inactive).
To `Oc1ccccc1/C=N/Nc1cc(N2CCOCC2)nc(N2CCOCC2)n1` belongs 5.6% (inactive).
With `Nc1nnc(SCc2coc(-c3ccc(Cl)cc3)n2)s1`, the inhibition was -7.1% (inactive).
For `O=C(CSC(=S)N1CCOCC1)c1ccc([N+](=O)[O-])cc1`, the inhibition was 2.2% (inactive).
To `COc1ccc(NC(=O)C(=O)NCc2ccco2)cc1Cl` belongs -2.8% (inactive); to `O=C1NC(=O)N(c2ccc(Cl)cc2)C(=O)/C1=C/c1ccc(I)o1`, 23.6% (inactive).
In the case of `CCOc1ccccc1NC(=O)C1C2C=CC(O2)C1C(=O)O` (configuration not stated), the inhibition is -14.3% (inactive).
To `O=C(O)c1cc(S(=O)(=O)O)ccc1O` belongs -4.1% (inactive).
To `O=C(Nc1ccc(-c2nc3ccccc3[nH]2)cc1)c1cc2ccccc2o1` belongs 53.5% (active); to `CCOCCOC(=O)C1=C(C)N(C)C(=O)NC1c1cc(Cl)c(O)c(OCC)c1` (configuration not stated), -5.1% (inactive).
Under `CC1=C(C(=O)Nc2cccc(C)c2)C(c2cc(Br)ccc2O)NC(=O)N1` (configuration not stated) stands -0.3% (inactive); under `C=CCN1C(=O)/C(=C\c2cc3c(cc2[N+](=O)[O-])OCO3)SC1=S`, 124% (active).
In the case of `Cc1cc(=O)n2[nH]c(C)c(-c3ccc(Cl)cc3)c2n1`, the inhibition was -8.5% (inactive).
Under `Nc1ccc(S(=O)(=O)O)c2cccc(S(=O)(=O)O)c12` stands -2.3% (inactive).
To `COc1cc2cc(=O)n(Cc3ccccc3)c(C)c2cc1OC` belongs 70.3% (active).

The values are drawn from PubChem BioAssay AID425 (Sanford-Burnham Center for Chemical Genomics, 2006).
